From PubChem BioAssay AID720648 (The Scripps Research Institute Molecular Screening Center, 2013)
About 3,100 (0.84%) of roughly 370,000 compounds were called active.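 Rule for the calls: active = inhibition above the mean of compounds lying between control limits plus 3 SD, set per campaign (cut at about 8.5% in these data); inactive = the rest.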 For the sample, actives were picked, then their nearest neighbours and some compounds at random.

Target: Disintegrin and metalloproteinase domain-containing protein 17 (Homo sapiens) (UniProt P78536)
Sequence (P78536 215-824 limits assumed): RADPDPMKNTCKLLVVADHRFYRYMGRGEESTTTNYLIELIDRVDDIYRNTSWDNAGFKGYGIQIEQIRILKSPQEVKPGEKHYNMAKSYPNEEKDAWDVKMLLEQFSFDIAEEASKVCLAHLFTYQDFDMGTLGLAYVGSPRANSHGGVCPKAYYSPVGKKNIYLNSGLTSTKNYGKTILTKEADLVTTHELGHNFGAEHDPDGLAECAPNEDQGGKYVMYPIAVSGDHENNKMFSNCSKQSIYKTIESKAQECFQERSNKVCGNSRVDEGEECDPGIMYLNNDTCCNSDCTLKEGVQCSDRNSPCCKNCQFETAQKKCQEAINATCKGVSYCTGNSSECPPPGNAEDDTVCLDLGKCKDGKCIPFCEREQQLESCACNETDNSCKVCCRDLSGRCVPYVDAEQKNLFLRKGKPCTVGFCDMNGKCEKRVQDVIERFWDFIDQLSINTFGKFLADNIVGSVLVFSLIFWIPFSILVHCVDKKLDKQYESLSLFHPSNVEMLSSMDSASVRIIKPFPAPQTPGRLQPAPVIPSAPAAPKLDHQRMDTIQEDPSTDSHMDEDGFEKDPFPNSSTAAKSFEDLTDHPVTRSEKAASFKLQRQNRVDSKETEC
Assay: ADAM17 inhibitors, primary screen, biochemical, QFRET (AID 720648);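 note: 0% = DMSO-only wells as the low control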
Conditions: recombinant ADAM17, EDANS/DABCYL FRET peptide cleavage; at 6.95 µM; hits give high values

Compound | inhibition
CCn1c(Cc2cccs2)nnc1SCC(=O)c1ccc(C)cc1 | 9.16% (active)
COC(=O)C[C@@H]1CC[C@H]2[C@@H](COc3ccc(NS(=O)(=O)CC(F)(F)F)cc3C(=O)N2C)O1 | -6.55% (inactive)
CCN(CC)C(=O)CC[C@H]1CC[C@]2(CCCN(Cc3ccc(Cl)cc3)C2)O1 | 1.61% (inactive)
Cc1cc(C)nc(NC(=S)N2CCN(c3ccc(C(F)(F)F)cn3)CC2)c1 | -0.9% (inactive)
CCOC(=O)c1csc(NC(=O)C2CCCN(S(=O)(=O)c3ccc(Cl)s3)C2)n1 (stereo unspecified) | 1.07% (inactive)
C#CCN(C[C@@H]1[C@@H](OC(=O)NC2CC2)[C@@H](OC(=O)NC2CC2)Cn2c(=O)ccc(=O)n21)S(=O)(=O)c1ccc(C)cc1 | -1.79% (inactive)
Cc1cc(C)n2ncc(C(=O)Nc3ccc4c(c3)OCCO4)c2n1 | -3.48% (inactive)
Cc1ccc(C)c(NC(=O)CCS(=O)(=O)c2ccccc2)c1 | -3.15% (inactive)
COc1cccc(CNC(=O)C2CCCN(c3nc4ccccc4o3)C2)c1OC (stereo unspecified) | 1.62% (inactive)
CC(=O)Nc1ccc(S(=O)(=O)Oc2ccc(Br)cc2C(=S)N2CCOCC2)cc1 | 9.15% (active)
O=C(c1c[nH]c2ccccc12)N1CCC(Oc2cccnc2)CC1 | 1.77% (inactive)
COP(=O)(O)CNC(=O)OCc1ccccc1 | 1.95% (inactive)
FC(F)(F)Oc1ccccc1C(c1nnnn1C1CCCCC1)N1CCN(C/C=C/c2ccccc2)CC1 (stereo unspecified) | 9.77% (active)
Cc1ccc(C2=CCN(C)C(=O)N2c2ccc(Cl)cc2)cc1 | 0.02% (inactive)
O=Nc1c(O)cc(O)c2ccccc12 | 10.5% (active)
Cc1ccccc1NC(=O)Cn1nnc(-c2ccccc2F)n1 | 1.5% (inactive)
COC(C(=O)NCc1ccccc1C)c1ccccc1 (stereo unspecified) | -5.21% (inactive)
CCC(=O)OCc1c(C(F)(F)F)nn(C)c1Oc1cccc(C(F)(F)F)c1 | -2.77% (inactive)
Cc1[nH]nc(-c2ccc(OCc3cnn(-c4ccccc4)c3)cc2O)c1Oc1ccc(Cl)cc1 | 0.84% (inactive)
O=C(CSc1nc(-c2ccccc2)cs1)Nc1cccc([N+](=O)[O-])c1 | 8.67% (active)
COc1ccc(Cn2cc(CN3[C@@H](CC(C)C)COc4cc(Br)ccc4S3(=O)=O)nn2)cc1 | 1.7% (inactive)
CC(C)N(C(=O)[C@H]1C[C@H](CC(=O)NCCC2=CCCCC2)C(=O)N2CCc3c([nH]c4cc(CCC(=O)N(C)C)ccc34)[C@]12C)C(C)C | -3.26% (inactive)
COc1ccc(C2Nc3ccccc3C(=O)N2Cc2cccs2)cc1COc1c(C)cccc1C (stereo unspecified) | -93.1% (inactive)
N/C(Cc1ccc([N+](=O)[O-])cc1)=N\OC(=O)C1CCCCC1 | -3.25% (inactive)
O=C(CCCCCN1C(=O)C2C3C=CC(C3)C2C1=O)Nc1ccccc1 (stereo unspecified) | 4.34% (inactive)
CC1Cc2ccccc2N1S(=O)(=O)c1cccc(C(=O)NCC(c2ccco2)N2CCCC2)c1 (stereo unspecified) | -2.28% (inactive)

Compound | inhibition
CC(NCc1ccco1)C(=O)N1CCCCC1 (stereo unspecified) | 0.39% (inactive)
C=CCN1[C@H](CC(C)C)COc2cccc(N3CCCC3)c2S1(=O)=O | -8.01% (inactive)
O=S1(=O)c2ccc(N3CCN(Cc4ccccc4F)CC3)cc2Oc2ccccc2CN1Cc1cn(Cc2ccc(Cl)cc2)nn1 | 7.88% (inactive)
Cc1ccc(S(=O)(=O)N2CCN(C(=O)COC(=O)c3c(C)cc(C)cc3C)CC2)c(C)c1 | 19.5% (active)
O=C(COC(=O)c1ccccn1)Nc1cccc2ccccc12 | -0.52% (inactive)
COC(=O)[C@H](C(C)C)N(CCCc1cn(Cc2ccccc2)nn1)S(=O)(=O)c1ccc(F)cc1Br | 2.02% (inactive)
COc1ccc(F)cc1S(=O)(=O)N1CCCCC1 | -4.65% (inactive)
Cn1c(=O)c2c(nc(N/N=C/c3cccs3)n2Cc2ccc(Br)cc2)n(C)c1=O | 9.47% (active)
Cc1ccc(C)c(OCCC(=O)Nc2cccc(S(=O)(=O)N3CCCC3)c2)c1 | 1.33% (inactive)
O=C(CSc1nnc(COc2ccccc2)n1Cc1ccco1)c1ccc2ccccc2c1 | 8.38% (inactive)
COCCNC(=O)C(c1ccc(C)o1)N(Cc1ccccc1)C(=O)Cn1nnc2ccccc21 (stereo unspecified) | 9.14% (active)
CCCCOCCCNC(=O)C[C@H]1C[C@@]2(C(=O)OC)C(=C[C@H](C(C)(C)C)O[C@@H]2C)N(CCc2ccc(OC)c(OC)c2)C1=O | 4.52% (inactive)
Oc1ccc(/C=C/c2c(F)cccc2F)c2cccnc12 | -0.42% (inactive)
Cc1cc(NS(=O)(=O)c2ccc(NC(=O)CSc3nnc(SCc4ccc(F)cc4)s3)cc2)nc(C)n1 | 2.06% (inactive)
COc1cc(C2C(C(=O)c3ccco3)=C(O)C(=O)N2c2cc(C)on2)ccc1OCc1ccccc1 (stereo unspecified) | -1.07% (inactive)
COC(=O)[C@]12C[C@H](CC(=O)NCCc3ccccc3OC)C(=O)N(Cc3ccco3)C1=C[C@H](C(C)C)O[C@@H]2C1CC1 | -2.62% (inactive)
Cc1ccc(-c2nc(CS(=O)(=O)CC(=O)NCc3ccc4c(c3)OCO4)c(C)o2)cc1 | -1.45% (inactive)
O=C(CSc1nnc(Nc2ccccc2F)s1)NC1CCCC1 | -2.83% (inactive)
O=C(COC(=O)CCCSc1nc2ccccc2[nH]1)Nc1ccc(Oc2ccccc2)cc1 | 10.8% (active)
CCOc1ccc2nc(Cl)c(C3CC(c4ccccc4)=NN3C(=O)c3cccs3)cc2c1 (stereo unspecified) | -2.13% (inactive)
O=C(OCC(=O)N1CCN(C(=O)c2ccco2)CC1)c1cccc(O)c1 | -3.62% (inactive)
O=C(CNS(=O)(=O)c1ccccc1F)N1CCN(c2ccccn2)CC1 | -2.81% (inactive)
O=S(=O)(Oc1ccccc1C(=S)N1CCOCC1)c1ccc(Cl)cc1 | -1.11% (inactive)
CCCCn1ccnc1C(=O)c1cccc(S(=O)(=O)N2c3ccccc3CC2C)c1 (stereo unspecified) | 11.1% (active)
Cn1nc(C(F)(F)F)c2cc(C(=O)N3CCOCC3)sc21 | -1.03% (inactive)
O=C1CC[C@@H](COc2ccc3[nH]cc(-c4ccccc4)c3c2-c2ccccc2)N1 | -1.86% (inactive)

Compound | inhibition
CCN(Cc1ccccc1)S(=O)(=O)c1cc(C(=O)O)ccc1OC | 0.35% (inactive)
Cn1nc(C(F)(F)F)c(C(=O)Nc2cccc(C(F)(F)F)c2)c1SCc1ccc(Cl)cc1 | 19.8% (active)
COc1ccc(S(=O)(=O)N2CCCCC2)cc1Br | 9.21% (active)
COc1ccc(/C=C/C(=O)OCC(=O)N2CCN(S(=O)(=O)c3ccc(C)cc3C)CC2)cc1OC | -6.61% (inactive)
O=C1/C(=C\c2ccsc2)NC(=S)N1c1ccccc1 | 9.7% (active)
Cc1cc(C)c(C#N)c(SCc2[nH]nc3c2C(c2ccccc2)C(C#N)=C(N)O3)n1 (stereo unspecified) | 12.4% (active)
CC12C(=O)N(c3ccccc3)C(=O)C1C(c1ccccc1)N1CCCN12 (stereo unspecified) | 0.41% (inactive)
CCOC(=O)[C@]12CCCC=C1N(Cc1ccc(OC)cc1)C(=O)[C@@H]2CC(=O)N1CCOCC1 | -0.05% (inactive)
COC(=O)[C@]12C[C@H](CC(=O)NCCCN3CCCC3=O)C(=O)N(CCc3ccc(OC)c(OC)c3)C1=C[C@H](COCc1ccccc1)O[C@@H]2C | -6.14% (inactive)
COc1ccc([N+](=O)[O-])cc1NCC(=O)c1ccc(C)cc1 | 0.13% (inactive)
COc1ccc(CCNc2cc(N3CCN(C(=O)c4ccccc4OC)CC3)ccc2[N+](=O)[O-])cc1OC | -5.46% (inactive)
CCN1C(=O)C(=O)N(CC(=O)Nc2cc(C)ccc2C)C1=O | -0.07% (inactive)
Cc1ccccc1CN1CCCCC(NC(=O)c2cccc(C#N)c2)C1=O (stereo unspecified) | -3.86% (inactive)
CNC(=O)c1[nH]cnc1C(=O)N[C@@H](CC(C)C)C(=O)OCc1ccccc1 | 1.89% (inactive)
O=C(NC1CCCCN(Cc2cccc(C(F)(F)F)c2)C1=O)c1ccccc1I (stereo unspecified) | -0.37% (inactive)
O=C(CCNS(=O)(=O)c1ccccc1C(F)(F)F)NCc1ccc2c(c1)OCO2 | -0.25% (inactive)
CCOC(=O)[C@]12CCCCC/C=C\1N(Cc1ccc(OC)cc1)C(=O)[C@H]2CC(=O)NCCCN1CCCC1=O | 5.47% (inactive)
O=C1CSC(c2ccc(Cl)cc2)N1 (stereo unspecified) | -1% (inactive)
COc1cccc(NC(=O)C2c3cc(OC)c(OC)cc3C(=O)N(C)C2c2cccnc2)c1 (stereo unspecified) | 1.58% (inactive)
COc1ccccc1CCNC(=O)C1CCN(c2nc(C)cc(C)n2)CC1 | -1.54% (inactive)
CC(C)(C)N1C(=O)[C@H]2[C@@H](c3ccc(Br)cc3)N3C(=O)N(c4cccc(Cl)c4)C(=O)[C@@]3(C)[C@H]2C1=O | 10% (active)
CN(C)S(=O)(=O)c1cccc(NC(=O)COC(=O)/C=C/c2cccs2)c1 | -0.31% (inactive)
CCOC(=O)[C@]12CCCCC/C=C\1N(Cc1ccc(OC)cc1)C(=O)[C@H]2CC(=O)NCc1ccc(C)o1 | -1.43% (inactive)
C=C(C)COc1ccc(-c2n[nH]c(C)c2-c2ccccc2)c(O)c1 | 10.9% (active)
